Screening data as filed in PubChem.
LASV entry inh: Lassa virus entry inhibition; Lassa virus pseudotype entry inhibition, cell reporter; Potency, µM (series often up to 37.9 µM), without a hit: at the top dose activity change, negative = inhibition, actives largely listed as inhibitors; 1.2% of 300,000 active; AID 540256; calls by dose curve; tested in HEK293 cells; also: potency is read from the fitted curve at half-maximal effect; nearly all actives have a fitted effect of over 50% in size
MARV entry inh: inhibitors of Marburg virus binding or cell entry. Marburg virus pseudotyped entry inhibition, cell reporter. Potency, µM (highest dose often 37.8 µM), inactives show at the top dose activity change, negative = inhibition, most hits filed as inhibitors. 1.8% of 300,000 active; calls by dose curve; tested in HEK293 cells; also: potency is read from the fitted curve at half-maximal effect
Pf growth 48h: P. falciparum growth inhibition at 48 hours (one generation) | P. falciparum luciferase growth in erythrocytes, 48 h | Potency, µM (titrated, usually from 28.7 µM), for inactives: top-dose activity change, negative = inhibition, actives largely listed as inhibitors | 5.9% of 310,000 active | AID 504832; also: potency is read from the fitted curve at half-maximal effect
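Growth was read as firefly luciferase luminescence after a 48 h, 37 C, 5% CO2 exposure of compounds to reporter-bearing P. falciparum cultures (0.1% parasitemia, 2% hematocrit final) in Albumax-supplemented RPMI 1640.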
HCMV inh: blocks human cytomegalovirus replication; activity change, negative = inhibition, % at 57.5 µM; AID 1259415; 4.5% of 410,000 active; HFF cells, HCMV-luciferase reporter, 72 h; active compounds read low; in the data active = activity change below about -60%; inconclusive = no clear call, values can overlap the other calls; inactive = above about -39%
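Human foreskin fibroblasts infected with luciferase-reporter HCMV at MOI 1 PFU/cell, compounds at two doses. Luciferase measured 72 h post infection; normalized to buffer-only basal and Salinomycin (10uM) controls.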
Pf growth 96h: inhibits malaria parasite growth, 96 h | P. falciparum luciferase reporter growth, 96 h | Potency, µM (doses to about 28.7 µM), inactives show top-dose activity change, negative = inhibition, hits mostly inhibitors | 6.9% of 320,000 active | AID 504834; also: potency is read from the fitted curve at half-maximal effect
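Parasite growth measured via integrated firefly luciferase reporter in P. falciparum. Infected erythrocytes at 2% hematocrit, 0.05% parasitemia final were treated 96 hours at 37 C under 5% CO2, and luminescence was read.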
HCV inh: HCV inhibition. 3.4% of 340,000 active. AID 651820. Huh7.5.1 HCVcc-Cre infection, luciferase reporter, 44 h. Potency, µM (top dose mostly 41.8 µM), inactives show at the highest dose activity change, negative = inhibition, hits mostly inhibitors; also: potency is read from the fitted curve at half-maximal effect
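Compounds are dispensed onto cells plated 4 h earlier at 1,000 per well, with HCVcc-Cre virus (about 0.5 moi) added next. Following 44 h of culture, luminescent signal is measured for 15 sec after 15 min with substrate at room temperature.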
An asterisk follows results filed as active; ? = inconclusive; · = no result given; [ ] = remark or other dose. This is a sample that favours compounds with a hit; in the whole collection about 14% have one here. Unless noted, calls follow the shape of the dose curve; as a rule, active = well fitted inhibition curve with a large enough effect; inconclusive = small, poorly fitted or top-dose-only effect, or another doubt; inactive = no such curve, though single readings can be large or run the other way. % is scaled to controls: 0 for no effect and ±100 for the full control effect.

SMILES	LASV entry inh	MARV entry inh	Pf growth 48h	HCMV inh	Pf growth 96h	HCV inh
Cc1ccc(CC(=S)N2CCOCC2)cc1	-1%[46.1 µM]	34%[46.1 µM]	13%	1	13µM*	15%
CCNC(=O)C1(C)CCN(C(=O)c2cccc(C(F)(F)F)c2)C1 (stereo not drawn)	·	·	·	0	·	·
COc1cccc(OCC(=O)Nc2ccc(OC)c(OC)c2)c1	0%	2%[46.1 µM]	2%	-23	25%	0.63µM*
COC(=O)[C@@H]1CC23C(=NC(c4ccc([N+](=O)[O-])cc4)=C(C(F)(F)F)[C@@H]2N(C)c2ccccc23)N1C(C)=O (stereo partly drawn)	·	8%[14.2 µM]	·	·	·	·
COc1ccccc1Nc1c2c(nc3ccc(NC(=O)c4cccc(OC)c4OC)cc13)CCCC2	7.9µM*	?	·	-98*	·	·
O=C(Nc1ccc(Br)cc1)c1cccc2c1C(=O)N(C1CCCCC1)C2	9%[46.1 µM]	0%[46.1 µM]	?	0	19%	5%
COc1ccc(C(=O)c2oc3ccccc3c2NC(=O)COc2ccccc2)cc1	4%[46.1 µM]	·	·	-26	·	·
CCCCn1c(=O)[nH]c(=O)c2c1nc(-c1ccc(-c3ccc(F)cc3)o1)n2C	13%	18%[46.1 µM]	-2%	-4	26%	27%
COC(=O)CCC(=O)N(C)CC1CCCN(CCc2cccc(C(F)(F)F)c2)C1 (stereo not drawn)	·	·	12%	28	?	-5%
O=C(Cn1nnc2ccccc21)OCC(=O)c1ccc(Cl)c(Cl)c1	-1%	17%	?	-7	·	-7%
Cc1nc(N2CCOCC2)c2c(C(=O)N3CCN(c4cc(Cl)ccc4C)CC3)c(C)oc2n1	-16%[46.1 µM]	·	·	-9	·	·
CCOC(=O)c1c(C)[nH]c(C)c1S(=O)(=O)N1CCC(C(=O)N2CCN(c3cc(C)ccc3C)CC2)CC1	-17%[46.1 µM]	·	·	-14	·	·
CS(=O)(=O)Nc1ccc(C(=O)Nc2ccc(S(=O)(=O)N3CCCCC3)cc2)cc1	-1%	0%	-23%	-76*	?	-24%
Cc1ccc(C(=O)NC2CCCCC2)cc1	4%	0%	94%	111	182%	6%
COC(=O)Cc1c(C)c2ccc(OCC(=O)N3CCCC(C)C3)c(C)c2oc1=O (stereo not drawn)	·	·	?	-6	-21%	?
Cc1ccccc1-n1nc2c(c1NC(=O)C1CC1)CS(=O)(=O)C2	·	·	·	-11	·	·
COc1ccc(C(CC(=O)Nc2cc(OC)cc(OC)c2)n2cccc2)cc1 (stereo not drawn)	-11%	3%	13µM*	-15	?	?
CC(=O)Oc1ccc(-c2cccc(C(=O)OCC(=O)N(C)c3ccccc3)c2)cc1	-28%	-27%	-88%	-25	15µM*	-5%
CC(C)(C)C1CCc2c(sc(NC(=O)c3cccc(Cl)c3)c2C(N)=O)C1 (stereo not drawn)	11%[46.1 µM]	3%[46.1 µM]	·	-17	·	·
Cc1ccccc1Cn1c(=O)n(CCCCCC(=O)NCc2ccc3c(c2)OCO3)c(=O)c2sccc21	-2%[46.1 µM]	27%[46.1 µM]	·	-36	·	·
CCOC(=O)c1ccc(CC2S/C(=C(\C#N)C(C)=O)NC2=O)cc1 (stereo not drawn)	?	?	·	119	?	18%
Cc1ccc(C(=O)N/C(=C\c2ccc(-c3cccc([N+](=O)[O-])c3)o2)C(=O)NCCCN2CCOCC2)cc1	·	·	?	-62*	?	10µM*
O=C(Cc1ccccc1)NCCS(=O)c1ccc(Cl)cc1 (stereo not drawn)	4%	?	12%	-33	42%	17%
O=S(=O)(CC(CN1CCCC1)N1CCCC1)c1ccc2ccccc2c1 (stereo not drawn)	10µM*	18µM*	?	-102*	4.1µM*	10µM*
O=C(CSc1nnc(NC(=O)c2ccccc2[N+](=O)[O-])s1)NCC1CCCO1 (stereo not drawn)	1%	1%	21%	7	13µM*	0%
SMILES	LASV entry inh	MARV entry inh	Pf growth 48h	HCMV inh	Pf growth 96h	HCV inh
CC(C)C[C@H]1CNC(=S)N1C[C@H]1CCCN1C[C@H](Cc1ccc(O)cc1)N1C[C@H](Cc2ccccc2)N(CC2CCCCC2)C1=S	·	·	·	-34	·	·
COc1ccc(C(=O)C[n+]2cccc3cc(OC)ccc32)cc1	-11%	-14%	9.3µM*	-66*	?	?
COC(=O)c1ccc(N=NN2CCOCC2)cc1	-19%	?	187%	124	13%	24%
COc1ccc(-c2nc3ccccc3c(=O)n2CCOc2cccc(C)c2C)cc1	-4%	-19%	6%	-15	-19%	0%
CCOC(=O)c1cnc2c(C(F)(F)F)cccc2c1NCCCN1CCOCC1	·	·	5.2µM*	-8	222%	?
Cc1csc2nc(COc3ccc(NC(=O)c4ccccc4F)cc3)cc(=O)n12	4%[46.1 µM]	-1%[46.1 µM]	·	-15	·	·
O=C(Nc1nc(-c2cc3ccccc3oc2=O)cs1)c1ccco1	·	·	27%	-63*	41%	-5%
O=C(c1ccc2c(c1)OCO2)N(CC1CCCO1)C1(C(=O)NC2CCCC2)CCCCC1 (stereo not drawn)	?	-5%[46.1 µM]	12µM*	-21	?	-4%
N#CC1=C(N)C(C#N)(C#N)[C@H](c2ccncc2)[C@H]2CN(C(=O)OCc3ccccc3)CC=C12	-26%[14.3 µM]	?	10µM*	-17	?	-1%
CC(C)c1ccc(Nc2cc3c(cn2)ncn3CC2CC2)cc1	·	·	·	5	·	·
C/C(CC(=O)Nc1ccc(N(C)C)cc1)=N\NC(=O)C(=O)NCc1ccccc1	2%[46.1 µM]	35%[46.1 µM]	25%	0	4.7µM*	3%
Cc1cccc(NS(=O)(=O)c2ccc(C)c(NS(=O)(=O)c3cccs3)c2)c1	14%	?	-1%	-24	31%	6%
CC(C)CC(=O)OC1C(N2CCOCC2)c2c(ccc(/C=C/C(=O)N3CCOCC3)c2O)OC1(C)C (stereo not drawn)	3%	?	?	2	2.6µM*	21%
Cc1cccc(NC(=O)COC(=O)CCc2c[nH]c3ccccc23)c1C	·	·	13µM*	-25	?	-4%
Cc1c(NC(=O)COC(=O)CCc2c[nH]c3ccccc23)c(=O)n(-c2ccccc2)n1C	18%	17%	9%	-14	-8%	15%
Cc1ccnc(N2CCC(C(=O)Nc3ccc(Oc4ccccc4)cc3)CC2)n1	2%	-15%	-4%	39	14%[5.75 µM]	-13%
CC1Sc2ccc(C(=O)Nc3ccc(S(=O)(=O)N(C)C)cc3)cc2NC1=O (stereo not drawn)	?	?	?	-21	?	?
CC(C)(C)c1ccc(NC(=O)c2cc(C3CCCN(S(=O)(=O)c4cccc5cccnc45)C3)on2)cc1 (stereo not drawn)	·	·	·	-86*	·	·
CCN(CC)S(=O)(=O)c1cccc(NC(=S)NC(=O)/C=C/c2ccc(S(=O)(=O)N3CCOCC3)cc2)c1	?	-3%	?	-17	4.7µM*	-5%
C/C=C(\C)C(=O)Nc1cccc(C2=NOC3(C2)C[C@@H](C(N)=O)N(C(=O)c2cc([N+](=O)[O-])cc([N+](=O)[O-])c2C)C3)c1 (stereo partly drawn)	·	·	?	-7	?	?
CCOC(=O)c1cnc2cc(C)nn2c1C	1%	5%	·	0	2%	-4%
CC(C(=O)N1CCCCC1)N(C)CC(=O)Nc1cccc(F)c1 (stereo not drawn)	·	·	3%	3	-7%	0%
COc1ccc(NC(=O)c2c(C)oc3ccc(O)c(CN4CCCCCC4)c23)cc1Cl	?	4.5µM*	·	-94*	·	·
CCOC(=O)C1=C(CSc2nc3ccccc3s2)NC(=O)NC1c1ccc(OC)cc1 (stereo not drawn)	?	?	-16%	-60*	?	?
